Among the data in the supplement of paper PMC6763611 are growth inhibition values, retold here.

For the assay, the system named is Plasmodium falciparum NF54. As to the kind of experiment: growth inhibition relative to untreated control; higher = more inhibition. Conditions: 5 µM; minimal medium (MM); 72 h. In short, it runs like this:
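Ring-stage P. falciparum NF54 parasites at 1% hematocrit and 1% parasitemia were dispensed at 100 μL/well into dark 96-well half-area plates and given a single dose of test compound at 5 μM or 1 μM for 72 h at 37 °C. Incubation took place in minimal RPMI, either alone or supplemented with the chorismate end-products folate (2.2 μM), pABA (7.3 μM), pHBA (7.3 μM), tyrosine (111 μM), phenylalanine (90 μM) and tryptophan. Growth inhibition was determined with SYBR Green relative to untreated wells, using uninfected erythrocytes for background.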
`NS(=O)(=O)c1cccc(-c2ccc3ncc(N4CCOCC4)nc3c2)c1` showed a growth inhibition of 88.7%.

`COc1cncc(-c2cncc(N3CCN(c4ccncc4)CC3)n2)c1` yielded a growth inhibition of 89.1%.

Consider `CCN(CC)C(=O)N1CCN(C)CC1`, for which the growth inhibition is less than 0%.

Molecule `COc1cc(NC(C)CCCN)c2ncccc2c1` (stereo not drawn) had a growth inhibition of 38%.

Take `c1ccc(-c2cc(N3CCCCC3)c3ccccc3n2)nc1`: the growth inhibition came to 26.9%.

As for `O=C(NCCc1ccn(-c2ccccc2)n1)C1CCCCC1`, the growth inhibition was 3.27%.

The molecule `O=C(Nc1ccc(F)c(-c2nc3cc(-c4ccccc4)cnc3[nH]2)c1)N1CCCC1` came in with a growth inhibition of less than 0%.

Molecule `O=C(c1ccc(NCCO)cc1)C1C[C@H]1c1ccc(Cl)cc1` (stereo partly drawn) returned a growth inhibition of 89%.

The molecule `CCCCS(=O)(=O)Nc1ccc2cnn(C)c2c1` displayed a growth inhibition of 1.13%.

As for `COC(=O)c1c(NC(=O)c2c(F)c(F)c(F)c(F)c2F)sc2c1CCCCC2`, the growth inhibition was less than 0%.

For the molecule `CCCn1c(NC(=O)c2ccc3ccccc3n2)nc2ccccc21`, the growth inhibition came to 85%.

`CC(c1cc(Cl)cc(Cl)c1)N(C)c1ncc2c(N)nc(N)nc2n1` (stereo not drawn) registered a growth inhibition of 77.7%.

`COc1ccc(C2=NN(C3CCCCCC3)C(=O)C2(C)C)cc1OCCCCOc1ccc(-c2nn[nH]n2)cc1` had a growth inhibition of 46.8%.

Turning to `CC(C)NCC(=O)Nc1cccc(C(=O)Nc2cccc(C(F)(F)F)c2)c1`, the growth inhibition worked out at 97.4%.

With `O=C(Nc1ccc(N2CCNCC2)cc1)c1ccn2ncc(-c3cccc(Cl)c3)c2n1`, the growth inhibition is 99.8%.

Take `Cc1ccc(S(=O)(=O)N2CCN(C(=O)c3cc(-c4ccccc4)n[nH]3)CC2)cc1`: the growth inhibition was 88.6%.

Turning to `CCc1ccccc1-n1c(C)cn2c3c(=O)n(C(C(=O)OC)C(C)C)c(=O)n(C)c3nc12` (stereo not drawn), the growth inhibition turned out to be 87.9%.

In turn, `N#Cc1ccc(-c2cnc(N)c(-c3ccc(C(N)=O)cc3)n2)cc1` returned a growth inhibition of 89.9%.

On to `Cc1nc(-c2ccccn2)nc(N2CCC(Cc3ccccc3)C2)c1Cl` (stereo not drawn), for which the growth inhibition was 84.9%.

The molecule `Cc1ccc2c(c1C)NC(=O)C21NN=C(c2ccccc2)S1` (stereo not drawn) returned a growth inhibition of 89.8%.

As to `O=C(c1ccco1)N(CCCn1ccnc1)c1nc2c(Cl)cccc2s1`, the growth inhibition worked out at 92.8%.

As to `O=C(Nc1nc(-c2ccccn2)cs1)c1cncn1-c1ccccc1`, the growth inhibition is less than 0%.

With `COc1ccccc1C(C)NCC(=O)Nc1cc(C(F)(F)F)ccc1Cl` (stereo not drawn), the growth inhibition was 88%.

Regarding `O=C(C(Cc1c[nH]c2ccccc12)NS(=O)(=O)c1ccc(Cl)cc1)N1CCCCC1` (stereo not drawn), the growth inhibition came out at 88.7%.

`CC(C)=CCC/C(C)=C/CNCCNC1C2CC3CC(C2)CC1C3` (stereo not drawn) displayed a growth inhibition of 91.3%.

As to `COc1nc2ccc(Br)cc2cc1[C@@H](c1ccccc1)[C@@](O)(CCN(C)C)c1cccc2ccccc12`, the growth inhibition was 88.2%.

`CC(C)(C)n1nc(-c2ccccc2)c2c(N)ncnc21` gave a growth inhibition of less than 0%.

`CCCS(=O)(=O)N1CCC(CO)(Cc2ccccc2C(F)(F)F)CC1` showed a growth inhibition of 87.9%.

`c1ccc(-c2nc(NC3CCCCC3)cc(C3CC3)n2)nc1` had a growth inhibition of 93.6%.

`Cn1ccnc1CNCCS(=O)(=O)c1cccc(Nc2ccc(-c3cccc(F)c3)cn2)c1` showed a growth inhibition of 3.75%.

`Cc1nnc(NCc2cccc(Cl)c2)c2ccccc12` had a growth inhibition of less than 0%.

In turn, `CCc1ccc(C(NCc2nc(N)nc(N(C)C)n2)C(C)C)cc1` (stereo not drawn) came in with a growth inhibition of 9.29%.

`CC(=O)Oc1ccccc1C(=O)Nc1ncc([N+](=O)[O-])s1` returned a growth inhibition of less than 0%.

For `CCC(NC(=O)c1ccccc1NC(=O)c1ccc(C)cc1)C(=O)OC` (stereo not drawn), the growth inhibition is 91.3%.

The molecule `CC(C)C(C(=O)Nc1ccc(S(=O)(=O)N(C)C)cc1)c1ccc(Cl)cc1` (stereo not drawn) registered a growth inhibition of 90.3%.

For `COc1cc(C(F)(F)F)nc2ccc(C)c(N)c12`, the growth inhibition is less than 0%.

On to `CCOc1ccccc1C(=O)Nc1cccc(-c2nc3ncccn3c2C)c1`, for which the growth inhibition is 85.4%.

For the molecule `Cc1cc(NC(=O)c2ccc(Oc3ccc(Cl)cc3O)o2)no1`, the growth inhibition stood at 34.9%.
